Compounds without any hit were thinned out: in the full panel of roughly 79,000, 15% have a hit. Unmarked numbers belong to inactive results. Active and inactive are the calls of the source. Rule as the data show it: active = growth inhibition above about 70%; inactive = the rest.
Assay: NCI Yeast Anticancer Drug Screen. Data for the rad50 strain (AID 155);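 also: 0% = growth of vehicle-only cultures of the same strain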
Details: S. cerevisiae rad50 strain growth inhibition; at 50.0 µM; stronger effect = higher value
Method in brief: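 Vehicle-treated cultures provide the reference for the growth inhibition reported for compound-exposed, repair-deficient yeast.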

| SMILES | growth inhibition |
| --- | --- |
| CC(=O)Oc1ccccc1C#CC(=O)O | 17.3% |
| COc1ccc(C(O)(CCN2CCOCC2)c2ccc3c(c2)OCO3)cc1 (stereo not given) | -8.4% |
| O=C(CCn1[nH]c(=O)c(Cl)c(Cl)c1=O)NNC(=O)C[n+]1ccccc1 | -4.2% |
| Cc1ccc(S(=O)c2ccccc2[N+](=O)[O-])cc1 (stereo not given) | 4.85% |
| O=[N+]([O-])c1c(Nc2ccccc2)ncnc1Nc1ccccc1 | -33.9% |
| CCCCNC(C)(C)CSS(=O)(=O)O | -12.9% |
| O=C1OC(/C=C/c2ccccc2)=NC/1=C\c1ccccc1O | 16.1% |
| CC(O)CCNc1nnc2c3ccccc3n(C)c2n1 (stereo not given) | 5.95% |
| CC(C(=O)O)C(=O)NNc1ccccc1 (stereo not given) | 7.8% |
| CN1CCS(=O)(=O)C2CCCCC2C1=O (stereo not given) | 1.25% |
| Oc1ccccc1C=NCCCN=Cc1ccccc1O | 12.4% |
| COc1cccc(C2c3cc4c(cc3OC(C)(O)C2C)OCO4)c1OC (stereo not given) | 22.6% |
| CC1(C)CCCCC1=O | -0.15% |
| CCC(O)C(CC)CC (stereo not given) | 13.8% |
| CCO[Si](C)(CCC#N)OCC | 6.05% |
| Cc1cccc(Cl)c1NC1=NCCN1C(=O)CC(=O)c1ccccc1 | 54.1% |
| CC12C=C[C@]3(CC[C@@H]4[C@@](C)(CO)CCC[C@]4(C)C3CC1)C2 (stereo not given in full) | 13.4% |
| CC(NC(=O)c1ccccc1)c1ccc[nH]1 (stereo not given) | 8.75% |
| Cc1cccc(C2=C/C(=C(\SS/C(C(=O)c3ccc(OCC(=O)O)c(Cl)c3Cl)=C3\C=C(c4cccc(C)c4)SS3)C(=O)c3ccc(OCC(=O)O)c(Cl)c3Cl)SS2)c1 | -6.65% |
| O=S(=O)(/C=C/c1ccc(Cl)cc1Cl)Cc1ccccc1CS(=O)(=O)/C=C/c1ccc(Cl)cc1Cl | 4.85% |

| SMILES | growth inhibition |
| --- | --- |
| Cc1c2ccccc2c(CN2CC(O)CC2C(=O)O)c2ccccc12 (stereo not given) | 70.6% (active) |
| CC(CCC(=O)O)(CCC(=O)O)[N+](=O)[O-] | 0.85% |
| CCCCCCCCCCCCCCCC(=O)NOCc1cscn1 | -0.8% |
| COC(=O)c1ccc(C(=O)OC)c(N)c1 | 0.95% |
| CCCCCCN(CCCCCC)CC(O)c1c(Cl)ccc2ccccc12 (stereo not given) | 99.1% (active) |
| CCS(=O)(=O)CCNC(=O)NS(=O)(=O)c1ccc(C)cc1 | -2.2% |
| O=C1CN(C=C2C(=O)NC(=O)NC2=O)C(=S)N1 | -53.8% |
| NC(=O)c1[nH]c(COCCO)nc1N | -20.4% |
| CC(=O)SC1CC(=O)OC1=O (stereo not given) | -3.1% |
| CSC1NC(c2ccc(Cl)cc2)=C(C#N)C(=O)N1C1OCC(OC(C)=O)C(OC(C)=O)C1OC(C)=O (stereo not given) | -10% |
| Cc1ccc(C)c(NC(=O)NC(C)C)c1 | -0.6% |
| Cc1ccc(N=Nc2cc(C)c(N)cc2N)c(S(=O)(=O)O)c1 | -33.3% |
| CN(C)CC1CCC(CN(C)C)C1=NO (stereo not given) | 13.7% |
| CC(C)C(=O)NCc1ccccc1Sc1ccccc1CNC(=O)C(C)C | -13.8% |
| CCOC(=O)N1CN(C(=O)OCC)CN(C(=O)OCC)C1 | 15.7% |
| OCC1(CO)CCCO1 | 4.15% |
| CCCCOP(=O)(OCCCC)/C(C#N)=C/c1ccc(C)o1 | -21.2% |
| CN1CCCC2C3=CC=C4CC(O)CCC4(C)C3CCC21C (stereo not given) | 60.4% |
| c1ccc(C(Sc2ncnc3nc[nH]c23)c2ccccc2)cc1 | 15% |
| C=CCOc1ccc2cc(Br)ccc2c1 | 3.85% |

Assay: NCI Yeast Anticancer Drug Screen. Data for the mec2-1 strain (AID 157)
Details: S. cerevisiae mec2-1 strain, at 50.0 µM, stronger effect = higher value
Method in brief: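 Growth inhibition is read against vehicle-treated controls after compound exposure of the mec2-1 yeast strain, which is defective in DNA damage repair or cell cycle control.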

| SMILES | growth inhibition |
| --- | --- |
| CC(=O)Oc1ccccc1C#CC(=O)O | 25.6% |
| COc1ccc(C(O)(CCN2CCOCC2)c2ccc3c(c2)OCO3)cc1 (stereo not given) | 9.2% |
| O=C(CCn1[nH]c(=O)c(Cl)c(Cl)c1=O)NNC(=O)C[n+]1ccccc1 | -8.9% |
| Cc1ccc(S(=O)c2ccccc2[N+](=O)[O-])cc1 (stereo not given) | 9.45% |
| O=[N+]([O-])c1c(Nc2ccccc2)ncnc1Nc1ccccc1 | -15.9% |
| CCCCNC(C)(C)CSS(=O)(=O)O | -23.3% |
| O=C1OC(/C=C/c2ccccc2)=NC/1=C\c1ccccc1O | 8.6% |
| CC(O)CCNc1nnc2c3ccccc3n(C)c2n1 (stereo not given) | 0.65% |
| CC(C(=O)O)C(=O)NNc1ccccc1 (stereo not given) | -17.9% |
| CN1CCS(=O)(=O)C2CCCCC2C1=O (stereo not given) | -13.4% |
| Oc1ccccc1C=NCCCN=Cc1ccccc1O | 0.25% |
| COc1cccc(C2c3cc4c(cc3OC(C)(O)C2C)OCO4)c1OC (stereo not given) | 4.05% |
| CC1(C)CCCCC1=O | -1.8% |
| CCC(O)C(CC)CC (stereo not given) | -19.7% |
| CCO[Si](C)(CCC#N)OCC | -64% |
| Cc1cccc(Cl)c1NC1=NCCN1C(=O)CC(=O)c1ccccc1 | -9.2% |
| CC12C=C[C@]3(CC[C@@H]4[C@@](C)(CO)CCC[C@]4(C)C3CC1)C2 (stereo not given in full) | -2.7% |
| CC(NC(=O)c1ccccc1)c1ccc[nH]1 (stereo not given) | -9.2% |
| Cc1cccc(C2=C/C(=C(\SS/C(C(=O)c3ccc(OCC(=O)O)c(Cl)c3Cl)=C3\C=C(c4cccc(C)c4)SS3)C(=O)c3ccc(OCC(=O)O)c(Cl)c3Cl)SS2)c1 | -22.8% |
| O=S(=O)(/C=C/c1ccc(Cl)cc1Cl)Cc1ccccc1CS(=O)(=O)/C=C/c1ccc(Cl)cc1Cl | 5.3% |

| SMILES | growth inhibition |
| --- | --- |
| Cc1c2ccccc2c(CN2CC(O)CC2C(=O)O)c2ccccc12 (stereo not given) | 33.2% |
| CC(CCC(=O)O)(CCC(=O)O)[N+](=O)[O-] | -1.1% |
| CCCCCCCCCCCCCCCC(=O)NOCc1cscn1 | -29.1% |
| COC(=O)c1ccc(C(=O)OC)c(N)c1 | 5.4% |
| CCCCCCN(CCCCCC)CC(O)c1c(Cl)ccc2ccccc12 (stereo not given) | 96.5% (active) |
| CCS(=O)(=O)CCNC(=O)NS(=O)(=O)c1ccc(C)cc1 | -7.85% |
| O=C1CN(C=C2C(=O)NC(=O)NC2=O)C(=S)N1 | -23.7% |
| NC(=O)c1[nH]c(COCCO)nc1N | -10.4% |
| CC(=O)SC1CC(=O)OC1=O (stereo not given) | -15.3% |
| CSC1NC(c2ccc(Cl)cc2)=C(C#N)C(=O)N1C1OCC(OC(C)=O)C(OC(C)=O)C1OC(C)=O (stereo not given) | -23.6% |
| Cc1ccc(C)c(NC(=O)NC(C)C)c1 | 0.5% |
| Cc1ccc(N=Nc2cc(C)c(N)cc2N)c(S(=O)(=O)O)c1 | -5.35% |
| CN(C)CC1CCC(CN(C)C)C1=NO (stereo not given) | -2.55% |
| CC(C)C(=O)NCc1ccccc1Sc1ccccc1CNC(=O)C(C)C | 6.1% |
| CCOC(=O)N1CN(C(=O)OCC)CN(C(=O)OCC)C1 | 19.5% |
| OCC1(CO)CCCO1 | -21.9% |
| CCCCOP(=O)(OCCCC)/C(C#N)=C/c1ccc(C)o1 | -40.8% |
| CN1CCCC2C3=CC=C4CC(O)CCC4(C)C3CCC21C (stereo not given) | 21.5% |
| c1ccc(C(Sc2ncnc3nc[nH]c23)c2ccccc2)cc1 | 13.2% |
| C=CCOc1ccc2cc(Br)ccc2c1 | -2.55% |

Source: PubChem BioAssay (NCI)
